Only a selection was taken, and hits are over-represented in it overall.
Tgondii IFNg – T. gondii growth inhibition under IFN-gamma; Toxoplasma gondii growth in IFN-gamma-treated host cells; hits give low values; activity change, negative = inhibition, % (test concentration not listed); 3.8% of 69,000 active; in the data active = activity change below about -70%, passing the limit was not always enough;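 also: host cells are HeLa cells infected with Toxoplasma gondii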
Starred values were filed as active, the others as inactive; i = inactive; ! = not confirmed by another sample.

SMILES	Tgondii IFNg
Cc1nc([C@H]2C[C@@H]3CCN(C(=O)c4cnoc4C)C[C@@H]3O2)sc1C	71
CC1CCCN(Cc2ccc(C(=O)Nc3c4c(nn3C)CCC4)cc2)C1 (stereo not drawn)	-2
Cc1ccc(Nc2nc(C(=O)NC(C)C)nc3ccccc23)cc1	-79*
CN(C)CCN1CC2(CCN(C(=O)c3cnccn3)CC2)OCC1=O	-1
CCOc1ccc2[nH]c(=O)c(CN3CCCCC3c3nc(C)no3)cc2c1 (stereo not drawn)	2
CCN(CC)CCNc1ccc(CO)c2sc3ccccc3c(=O)c12	-97*!
CCCS(=O)(=O)Nc1ccc(F)c(C(=O)c2c[nH]c3ncc(Cl)cc23)c1F	-51
Cc1ccc(N2CCCC2=O)cc1S(=O)(=O)NCCc1c(C)noc1C	-22
COc1cccc(-n2c(=O)c(C(=O)NCc3ccccc3F)c(O)c3cccnc32)c1	100
Cc1ccc(NC(=O)C(C)N(C)Cc2cc(C(C)(C)C)n[nH]2)cc1 (stereo not drawn)	30
COc1cc(Cl)c(C)cc1NC(=O)c1nc(Nc2ccc(C)cc2)c2ccccc2n1	74
O=C(COc1ccc(Cl)cc1)Nc1ccccc1-c1nc(-c2ccccc2)no1	19
CCCn1c(=O)c(C(=O)NCCN(CC)CC)c(O)c2ccccc21	-32
CCCC(=O)N1CCc2c([nH]c3ccccc23)C12C(=O)Nc1ccccc12 (stereo not drawn)	272
CC(C)(C)C(=O)C(Cc1c(F)cccc1Cl)C(=O)C(C)(C)C	-24
Cc1ccc(NC(=O)C(=O)NCCc2sc(-c3cccc(F)c3)nc2C)cc1F	51
CCOc1ncccc1C(=O)N1CCOC(Cc2ccc(OC)cc2)C1 (stereo not drawn)	-6
COc1ccc(-c2nc(C)c(CCNC(=O)C(=O)Nc3c(C)cccc3C)s2)cc1	-51
O=C(c1ccoc1)N1CC[C@@H](N2CCOCC2)[C@H]1Cc1ccccc1	5
O=C(COC(=O)c1cc2ccccc2oc1=O)c1ccc(Cl)cc1Cl	4
COc1ccc(NC(=O)CN2C(=O)CCc3cc(S(=O)(=O)N4CCCCC4)ccc32)cc1OC	8
CCCC(=O)N1CCC(N2CCC(CNS(C)(=O)=O)C2)CC1 (stereo not drawn)	-5
Cc1nc(-c2cccc(F)c2)sc1CCNC(=O)c1cccs1	-30
Cc1ccc(F)c(NC(=O)Nc2ccc(-c3cccc4[nH]nc(N)c34)cc2)c1	-75*
CSc1cccc(NC(=O)N2CCC3(CC2)Nc2cc(F)ccc2-n2cccc23)c1	i
SMILES	Tgondii IFNg
Cc1ccc(C(=O)CSc2ncnc3c(-c4ccc(Cl)cc4)nsc23)cc1	-85*
Cc1cc(S(=O)(=O)NCCCn2ccnc2)c(Cl)cc1Cl	-53
CO[C@H]1CN(C)C(=O)c2ccc(NC(=O)c3nc4ccccc4s3)cc2OC[C@@H](C)N(Cc2cccnc2)C[C@@H]1C	16
Cc1cc(C)nc(CN(C)C(=O)c2coc(COc3cccc(F)c3F)n2)c1	4
CCNc1ccnc(N2CCN(Cc3cnc(N4CCCC4)nc3)CC2)n1	-5
COc1ccc(Cc2cnc(N)nc2N)cc1OC	-79*
CN(C)C(=O)N1CCC(c2cc3c(ncn3C)c(NCc3ccccc3)n2)CC1	5
CC1CCCCN1CCN(C)S(=O)(=O)NCc1ccccc1 (stereo not drawn)	-2
Clc1ccc(C2(c3ccc(-c4cn[nH]c4)cc3)CCNCC2)cc1	-72*
COc1ccc(S(=O)(=O)NCCc2csc(-c3ccc(Cl)cc3)n2)cc1C	-53
CO[C@@H]1CN(C)C(=O)c2cc(NS(=O)(=O)c3cn(C)cn3)ccc2OC[C@@H](C)NC[C@@H]1C	-13
Nc1nc(NCCc2ccc(O)cc2)nc2nc(-c3ccco3)nn12	-80*
Cc1ccc(CN2CC[C@@H](N3CCOCC3)[C@H]2Cc2cccnc2)o1	6
COc1ccc(-c2cc(C3CCCCCN3C(=O)c3cccs3)no2)cc1 (stereo not drawn)	-2
Cc1nc(-c2ccc(F)cc2)sc1-c1ccc(SCc2ccc(F)cc2)nn1	1
O=C(O)c1ccccc1O	7
CO[C@H]1CCN(C(=O)CN(C)C)[C@@H]2CCO[C@@H]12	31
CCOc1ncccc1-c1nc(C)cc(NC)n1	7
O=C(CCC1N=C2c3ccccc3N=C(SCc3cc(=O)n4ccccc4n3)N2C1=O)NCc1ccc(F)cc1 (stereo not drawn)	-28
O=C(O)[C@H]1C[C@H](C(=O)NC2CC2)CN(Cc2cccc(C(F)(F)F)c2)C1	-36
CC(C)N1CCc2ncn(C)c2C1C(=O)Cc1ccccn1 (stereo not drawn)	-8
CCOC(=O)/C(=N/O)c1csc(N)n1	25
CC(=O)O[C@]1(C(C)=O)CC[C@H]2[C@@H]3C=CC4=CC(=O)CC[C@]4(C)[C@H]3CC[C@@]21C	14
O=C(CCCOc1ccc(Cl)cc1Cl)NCc1ccccn1	13
CC(C)c1ncc(C(=O)N2CCCC(Nc3ccc4c(c3)OCO4)C2)c(=O)[nH]1 (stereo not drawn)	90
SMILES	Tgondii IFNg
CN1CCN(Cc2ccccc2Oc2ncc(C(F)(F)F)cc2Cl)CC1	4
CC(C)Oc1ccc(CNC(=O)c2nc(Nc3ccccc3)c3ccccc3n2)cc1	-11
Cc1nc(-c2ccc(F)cc2)sc1CCNC(=O)c1ccc(C(F)(F)F)cc1	-41
c1ccc(COCC2NCCc3c2nnn3CC2CC2)cc1 (stereo not drawn)	-63
CC(NC(=O)c1cc2n(n1)CCCN(C(C)C)C2)c1nccs1 (stereo not drawn)	5
C=CCC1(CC=C)CCCN1C(=O)c1ncc[nH]1	-4
Cc1oc(C2CCN(C(=O)NC3CCCCC3)CC2)nc1C(=O)N1CCSCC1	57
Cc1noc(CCC(=O)Nc2ccc3c(c2)N(S(C)(=O)=O)CC3)n1	-13
CNc1ncc(CN(C)C(=O)c2cccc(CC3CCNCC3)c2)cn1	-9
NC(=O)c1cc2c(nc1N1C[C@@H]3[C@H](C1)[C@H]1CC[C@@H]3O1)CCC2	0
O=C(O)CCC(=O)Nc1ccc(S(=O)(=O)N2CCCC2)cc1	151
Cc1nc(-n2cnnc2)ccc1-c1ccc(C(N)=O)cc1	-1
Cc1ccc(NS(=O)(=O)c2cc3c4c(c2)CCN4C(=O)CC3)cc1C	-95*
COc1ccc2c(c1)NC1(CCN(S(=O)(=O)c3cc(C)ccc3C)CC1)c1cccn1-2	-6
Cc1nc(-c2cn(C(C)C)c3ncccc23)sc1C(=O)N1CCCC(C)C1 (stereo not drawn)	-117*
CCCCc1nc2ccccc2c(=O)n1NC(=O)c1c(O)c2ccccc2n(CCC)c1=O	-114*
Fc1cccc(-c2nc3c(c(NC4CC4)n2)CNCC3)c1	-86*
CC[C@@H]1C(=O)N(C)c2cnc(Nc3ccc(C(=O)NC4CCN(C)CC4)cc3OC)nc2N1C1CCCC1	-76*
Cc1ccccc1CNC(=O)c1cc2cc(S(=O)(=O)N(C)C)ccc2n1Cc1ccncc1	9
CC(C)c1csc(NC(=O)C2CN(S(C)(=O)=O)c3ccccc3O2)n1 (stereo not drawn)	8
CNC(=O)CN1CCC(Oc2cc3c(Nc4cccc(Cl)c4F)ncnc3cc2OC)CC1	-66
COc1ccc(-n2c(C)c3c(OC)cccc(=O)c3c2C)cc1	-6
FC(F)(F)c1cccc(-n2nnnc2CSc2ccccn2)c1	-10

Bioassay records as filed in PubChem.
